From PubChem BioAssay (Tox21)
Results filed as inconclusive are left out. Activity calls are given as the source filed them. Unless noted, calls follow the shape of the dose curve; as a rule, active = well fitted curve in the direction sought with a large enough effect in the repeat runs; inconclusive = weak or mixed curves; inactive = no such curve, though single readings can be large; an effect the other way counts as inactive or inconclusive.

What was measured:
[1] = qHTS assay for small molecule agonists of the p53 signaling pathway (AID 651631; calls by dose curve; also: nearly all actives have a fitted effect of over 15% in size)
Summary of the method: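 Quantitative high-throughput format: 4,000 p53RE-bla HCT-116 cells/well, 5 h pre-incubation, 16 h compound exposure at 37 °C, 2 h room-temperature substrate step, fluorescence intensity measured.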

[2] = qHTS assay for small molecules that induce genotoxicity in human embryonic kidney cells expressing luciferase-tagged ATAD5 (AID 651632); also: nearly all actives have a fitted effect of over 15% in size
Summary of the method: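 Test compounds were delivered by pin tool onto HEK293T reporter cells (2,000/well) expressing ATAD5 fused to luciferase. After 16 hr at 37C, 5% CO2, Amplite was added for 30 min at room temperature and luminescence was measured.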

[3] = qHTS assay for small molecule agonists of the p53 signaling pathway - cell viability (AID 651633; calls by dose curve;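 also: p53RE-bla HCT reporter cells with a stable beta-lactamase p53 reporter; series mostly up to about 83 µM; nearly all actives have a fitted effect of over 30% in size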)
Summary of the method: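 Viability counter-read: CellTiter-Glo luminescence (30 min, room temperature) in the same p53RE-bla plates. These plates had been exposed to compounds for 16 h at 37 C.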

[4] = qHTS assay for small molecules that induce genotoxicity in human embryonic kidney cells expressing luciferase-tagged ATAD5 - cell viability (AID 651634; calls by dose curve; also: nearly all actives have a fitted effect of over 25% in size)
Summary of the method: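 Quantitative high-throughput format. HEK293T cells expressing ATAD5 fused to luciferase were plated at 2,000 cells/well and treated 15.5 hr with compound versus DMSO. Viability was determined by fluorescent live-cell protease substrate, 30 min at 37C.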

[5] = qHTS assay for small molecule disruptors of the mitochondrial membrane potential - cell viability (AID 720634; calls by dose curve;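 also: human HepG2 liver cancer cells; series mostly up to about 83 µM; nearly all actives have a fitted effect of over 20% in size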)
Summary of the method: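 Same-well counter-screen: following the MMP dye addition, CellTiter-Glo was added to 1 hr compound-treated HepG2 cells and luminescence read after 30 min at room temperature.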

[6] = qHTS assay to test for compound auto fluorescence at 590 nm (red) in HepG2 cells (AID 720674)
Summary of the method: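 Red autofluorescence (Ex/Em 540/590 nm, Rose Bengal sodium equivalents) was measured in HepG2 cells, 2,000 per well in MEM plus 10% FBS, plated overnight at 37 C. Readings were taken 1 hr after adding 23 nL compound or DMSO, at 37 C and 5% CO2.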

[7] = qHTS assay to test for compound auto fluorescence at 535 nm (green) in HepG2 cells (AID 720675)
[8] = qHTS assay to test for compound auto fluorescence at 460 nm (blue) in HEK293 cells (AID 720678)
Summary of the method: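 HEK293 cells (2,000 per well, medium with 10% dialyzed FBS) attached for 4-5 hr at 37C, then received compound and stood overnight at 37C, 5% CO2. Blue fluorescence was read at Ex/Em 405/460 nm and expressed relative to triamterene.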

[9] = qHTS assay to test for compound auto fluorescence at 590 nm (red) in HEK293 cells (AID 720679)
Summary of the method: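 HEK293 cells (2,000/well, medium with 10% dialyzed FBS) attached for 4-5 hr at 37C, received 23 nL compound and were incubated overnight at 37C, 5% CO2. Red fluorescence was then read at 540/590nm Ex/Em, referenced to Rose Bengal sodium.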

[10] = qHTS assay to test for compound auto fluorescence at 535 nm (green) in HEK293 cells (AID 720680)
[11] = qHTS assay to test for compound auto fluorescence at 460 nm (blue) in HEK293 cell free culture (AID 720681)
Summary of the method: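 Blue fluorescence (Ex 405/Em 460 nm, triamterene-equivalent) was read immediately after pin transfer of compound or DMSO into medium (DMEM, 10% FBS) without cells.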

[12] = qHTS assay to test for compound auto fluorescence at 535 nm (green) in HEK293 cell free culture (AID 720682)
Summary of the method: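 Measurement is a direct plate read of green fluorescence (485 nm in, 535 nm out) after compound addition to serum-supplemented DMEM lacking cells, with fluorescein used to express intensities.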

[13] = qHTS assay to test for compound auto fluorescence at 590 nm (red) in HEK293 cell free culture (AID 720683)
Summary of the method: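 Red-channel autofluorescence of compounds in culture medium (DMEM, 10% FBS), no cells, measured at 540/590 nm. Rose Bengal sodium is the reference fluorophore for equivalence.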

[14] = qHTS assay to test for compound auto fluorescence at 590 nm (red) in HepG2 cell free culture (AID 720684)
Summary of the method: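 Cell-free; medium MEM + 10% FBS; compound or DMSO added by pintool; read Ex 540/Em 590 nm; Rose Bengal sodium as red reference fluorophore.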

[15] = qHTS assay to test for compound auto fluorescence at 460 nm (blue) in HepG2 cell free culture (AID 720685)
Summary of the method: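 Cell-free plates of MEM plus 10% FBS received 23 nL compound or DMSO vehicle; blue-channel (405/460 nm) intensity scored against triamterene as reference fluorophore.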

[16] = qHTS assay to test for compound auto fluorescence at 535 nm (green) in HepG2 cell free culture (AID 720686)
[17] = qHTS assay to test for compound auto fluorescence at 460 nm (blue) in HepG2 cells (AID 720687)
Summary of the method: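 Blue-channel autofluorescence (Ex/Em 405/460 nm, triamterene-equivalent) was measured after 1 hr compound exposure at 37 C, 5% CO2. Cells were HepG2, plated overnight at 37 C in MEM plus 10% FBS.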

[18] = biological target: Glucocorticoid receptor (Homo sapiens) (UniProt P04150); assay: qHTS assay to identify small molecule agonists of the glucocorticoid receptor (GR) signaling pathway (AID 720691; active = well fitted activation curve with a large enough effect in the signal ratio in the repeat runs, not every such curve was filed as active; the % refers to the signal ratio)
Chain of Glucocorticoid receptor (Homo sapiens) (P04150 whole entry, looked up): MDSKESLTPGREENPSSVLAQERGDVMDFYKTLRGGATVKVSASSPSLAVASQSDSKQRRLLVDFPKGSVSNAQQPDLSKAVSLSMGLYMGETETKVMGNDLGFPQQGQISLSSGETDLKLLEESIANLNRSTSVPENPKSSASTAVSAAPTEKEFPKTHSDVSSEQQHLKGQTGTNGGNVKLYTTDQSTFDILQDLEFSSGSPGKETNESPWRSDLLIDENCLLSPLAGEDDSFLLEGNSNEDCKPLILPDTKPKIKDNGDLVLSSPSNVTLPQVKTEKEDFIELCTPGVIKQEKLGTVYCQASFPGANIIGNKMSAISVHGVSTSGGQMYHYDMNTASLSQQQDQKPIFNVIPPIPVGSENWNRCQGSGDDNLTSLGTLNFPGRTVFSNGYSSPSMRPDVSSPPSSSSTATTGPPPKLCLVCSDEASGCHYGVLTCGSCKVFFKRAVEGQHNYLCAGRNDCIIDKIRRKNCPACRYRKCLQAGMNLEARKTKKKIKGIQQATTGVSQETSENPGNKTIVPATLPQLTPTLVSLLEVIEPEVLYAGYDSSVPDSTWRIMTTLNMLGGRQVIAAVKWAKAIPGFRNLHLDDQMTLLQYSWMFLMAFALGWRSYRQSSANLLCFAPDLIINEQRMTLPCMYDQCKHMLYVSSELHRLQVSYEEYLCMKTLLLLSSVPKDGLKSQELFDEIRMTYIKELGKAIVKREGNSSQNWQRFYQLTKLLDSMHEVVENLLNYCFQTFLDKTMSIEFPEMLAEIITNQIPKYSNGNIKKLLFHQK
Summary of the method: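 A HeLa cervical cancer line expressing GR and a glucocorticoid response element-driven beta-lactamase gene is treated with compounds for 18 h; LiveBLAzer B/G FRET substrate is then applied and fluorescence read.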

[19] = biological target: Glucocorticoid receptor (Homo sapiens) (UniProt P04150); assay: qHTS assay to identify small molecule antagonists of the glucocorticoid receptor (GR) signaling pathway (AID 720692; active = well fitted inhibition curve with a large enough effect in the signal ratio in the repeat runs, not every such curve was filed as active; the % refers to the signal ratio)
Summary of the method: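 GRE-bla HeLa line, dex-stimulated (5 nM final). Compound exposure 18 h, 37 C. Beta-lactamase FRET read after 2 h RT substrate.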

Measured: Potency

CCCCC(CC)COC(=O)c1ccccc1O (stereo not drawn)
inactive: [1] | [2] | [3] | [4] | [5] | [6] | [7] | [8] | [9] | [10] | [11] | [12] | [13] | [14] | [15] | [16] | [17] | [18] | [19]

N=C(N)c1ccccc1
inactive: [1] | [2] | [3] | [4] | [5] | [6] | [7] | [8] | [9] | [10] | [11] | [12] | [13] | [14] | [15] | [16]

COC(=O)c1ccc(C)cc1C1=NC(C)(C(C)C)C(=O)N1 (stereo not drawn)
inactive: [1] | [2] | [3] | [4] | [5] | [6] | [7] | [8] | [9] | [10] | [11] | [12] | [13] | [14] | [15] | [16] | [17] | [18] | [19]

COC(=O)NN
inactive: [1] | [2] | [3] | [4] | [5] | [6] | [7] | [8] | [9] | [10] | [11] | [12] | [13] | [14] | [15] | [16] | [17] | [18] | [19]

CCOC(=O)CCC(C)=O
inactive: [1] | [2] | [3] | [4] | [5] | [6] | [7] | [8] | [9] | [10] | [11] | [12] | [13] | [14] | [15] | [16] | [17] | [18] | [19]

CN1CCCC1
inactive: [1] | [2] | [3] | [4] | [5] | [6] | [7] | [8] | [9] | [10] | [11] | [12] | [13] | [14] | [15] | [16] | [17]

N=C(N)c1ccc2cc(OC(=O)c3ccc(N=C(N)N)cc3)ccc2c1
inactive: [1] | [2] | [3] | [4] | [5] | [6] | [7] | [8] | [9] | [10] | [11] | [12] | [13] | [14] | [15] | [16] | [17]

Nc1ccccc1S(=O)(=O)O
inactive: [1] | [2] | [3] | [4] | [5] | [6] | [7] | [8] | [9] | [10] | [11] | [12] | [13] | [14] | [15] | [16] | [17]
